Results filed as inconclusive are left out. Activity calls are given as the source filed them. Unless noted, calls come from the whole dose curve; as a rule, active = well fitted curve in the direction sought with a large enough effect in the repeat runs; inconclusive = weak or mixed curves; inactive = no such curve, though single readings can be large; an effect the other way counts as inactive or inconclusive.

Test [1] can be described thus: qHTS assay to identify small molecule antagonists of the thyroid receptor (TR) signaling pathway (AID 743065). Note: nearly all actives have a fitted effect of over 55% in size. Note: potency is the fitted concentration of half-maximal effect. The method in brief: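 GH3.TRE-Luc rat pituitary cells carrying two TR response elements driving luciferase were plated for 4 h, given compound plus 1 nM T3 (final), and incubated 23.5 h at 37 C. ONE-Glo luminescence measured reporter inhibition; CellTiter-Fluor fluorescence tracked cytotoxicity.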
In general terms: In qHTS, concentration-response curves come from the screen itself.

Test [2] has as its system thyroid hormone receptor (rat, GH3 cells). As to the kind of experiment: qHTS assay to identify small molecule agonists of the thyroid receptor (TR) signaling pathway (AID 743066; calls by dose curve).
The target in test [3] is Estrogen receptor (Homo sapiens) (UniProt P03372). As to the kind of experiment: qHTS assay to identify small molecule antagonists of the estrogen receptor alpha (ER-alpha) signaling pathway (AID 743069; active = well fitted curve in the direction sought with a large enough effect in the signal ratio in the repeat runs, not every such curve was filed as active; the % refers to the signal ratio). Summed up: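 HEK293 cells stably carrying an ER-alpha-UAS-bla beta-lactamase reporter were pre-cultured overnight in 2% charcoal-stripped FBS medium. Test compounds in DMSO were added together with 17beta-estradiol for 18 hr at 37C. Read-out was fluorescence after 2 hr with LiveBLAzer B/G FRET substrate at room temperature.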
Estrogen receptor (Homo sapiens), sequence (P03372 whole entry, looked up): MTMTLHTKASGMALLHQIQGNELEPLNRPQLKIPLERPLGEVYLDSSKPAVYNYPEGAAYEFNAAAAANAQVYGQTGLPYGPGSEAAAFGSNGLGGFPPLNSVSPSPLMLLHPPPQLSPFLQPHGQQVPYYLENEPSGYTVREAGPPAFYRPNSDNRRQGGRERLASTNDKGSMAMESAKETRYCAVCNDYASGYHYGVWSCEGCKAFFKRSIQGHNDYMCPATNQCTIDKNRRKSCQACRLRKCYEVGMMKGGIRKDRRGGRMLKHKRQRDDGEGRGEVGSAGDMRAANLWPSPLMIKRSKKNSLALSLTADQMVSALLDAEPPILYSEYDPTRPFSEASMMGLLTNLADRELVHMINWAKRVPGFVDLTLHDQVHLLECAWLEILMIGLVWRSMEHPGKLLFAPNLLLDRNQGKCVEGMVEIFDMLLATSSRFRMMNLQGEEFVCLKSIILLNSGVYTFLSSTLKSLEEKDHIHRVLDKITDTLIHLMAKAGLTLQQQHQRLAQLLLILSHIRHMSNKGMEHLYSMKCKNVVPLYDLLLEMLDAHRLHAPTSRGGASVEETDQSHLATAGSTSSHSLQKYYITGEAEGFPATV

Test [4] is described as follows: qHTS assay to identify small molecule antagonists of the estrogen receptor alpha (ER-alpha) signaling pathway - cell viability counter screen (AID 743074; calls by dose curve; note: nearly all actives have a fitted effect of over 45% in size).
The target of test [5] is Estrogen receptor (Homo sapiens) (UniProt P03372). Description: qHTS assay to identify small molecule agonists of the estrogen receptor alpha (ER-alpha) signaling pathway (AID 743075; calls by dose curve).
Test [6] shares this target. Description: qHTS assay to identify small molecule agonists of the estrogen receptor alpha (ER-alpha) signaling pathway using the BG1 cell line (AID 743079). Note: nearly all actives have a fitted effect of over 20% in size. Note: potency is the fitted concentration of half-maximal effect.
Test [7] in a line: qHTS assay to identify small molecule antagonists of the estrogen receptor alpha (ER-alpha) signaling pathway using the BG1 cell line (AID 743080; calls by dose curve;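 note: BG1 cells stimulated with 17beta-estradiol alongside compound; series mostly up to about 70 µM; nearly all actives have a fitted effect of over 25% in size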). The method in brief: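 BG1Luc4E2, endogenous ER-alpha, 4xERE-luc; 5 d charcoal-stripped FBS, phenol red free; 24 h plating; cpd + 17beta-estradiol 21.5 h, 37 C/5% CO2; CellTiter-Fluor viability 30 min, then ONE-Glo luciferase 30 min RT.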

The next test addresses Aromatase (Homo sapiens) (UniProt P11511). As to the kind of experiment: qHTS assay to identify aromatase inhibitors (AID 743083). Note: series mostly up to about 70 µM; nearly all actives have a fitted effect of over 55% in size.
Test [8] can be described thus: qHTS assay to identify small molecule antagonists of the estrogen receptor alpha (ER-alpha) signaling pathway using the BG1 cell line - cell viability counter screen (AID 743081).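 Note: compound given together with 17beta-estradiol as the ER stimulus; series mostly up to about 70 µM; nearly all actives have a fitted effect of over 45% in size.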
Test [9] in a line: qHTS assay to identify small molecule antagonists of the thyroid receptor (TR) signaling pathway - cell viability counter screen (AID 743064). Note: nearly all actives have a fitted effect of over 50% in size. Note: potency is the fitted concentration of half-maximal effect. The method in brief: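 GH3.TRE-Luc rat pituitary cells carrying a TRE-luciferase reporter were treated with compound plus 1 nM T3 (final) for 23.5 h at 37 °C. Viability was then read in the same wells by CellTiter-Fluor fluorescence after a further 30 min.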

Aromatase (Homo sapiens), sequence (P11511 whole entry, looked up): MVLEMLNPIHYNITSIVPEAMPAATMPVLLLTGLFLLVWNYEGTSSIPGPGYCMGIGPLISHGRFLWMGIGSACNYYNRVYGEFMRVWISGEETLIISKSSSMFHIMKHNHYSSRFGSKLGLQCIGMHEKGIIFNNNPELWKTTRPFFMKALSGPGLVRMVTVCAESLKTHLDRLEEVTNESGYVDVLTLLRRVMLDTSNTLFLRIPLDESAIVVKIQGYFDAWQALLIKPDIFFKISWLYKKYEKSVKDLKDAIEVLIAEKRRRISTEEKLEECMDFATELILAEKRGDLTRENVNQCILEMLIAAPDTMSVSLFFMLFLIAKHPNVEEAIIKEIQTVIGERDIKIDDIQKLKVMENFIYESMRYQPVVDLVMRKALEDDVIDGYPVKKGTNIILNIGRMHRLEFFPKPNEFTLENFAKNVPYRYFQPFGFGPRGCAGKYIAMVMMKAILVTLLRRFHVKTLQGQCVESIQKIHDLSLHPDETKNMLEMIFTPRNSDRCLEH

`CC(C)(C)NCC(O)c1cc(Cl)c(N)c(C(F)(F)F)c1` (centres undefined): the Potency result in test [1], in test [2], in test [3], in test [4], in test [5] and in test [6] was “inactive” in each case. The Potency entry (in [7]; with Aromatase (Homo sapiens)) was “inactive” each time.
On to `CC(C)C1(C)N=C(c2ncccc2C(=O)O)NC1=O` (centres undefined), for which the Potency result in [1], in [2], in test [4], in [5], in test [6] and in test [7] was “inactive” throughout. Besides, the Potency entry (in [8]; with Aromatase (Homo sapiens)) was “inactive” each time.
Consider `C[C@H](N)[C@H](O)c1ccc(O)c(O)c1`, for which the Potency in [9] is 26.6 µM (active). The Potency entry (in test [4]; in test [5]; in test [6]; in [7]; in the test with Aromatase (Homo sapiens)) was “inactive” each time.
In the case of `CC(Cc1ccccc1)NCc1ccccc1Cl` (centres undefined), the Potency entry in [1], in [2], in test [3], in [4], in test [5] and in test [8] was “inactive” each time. For the same molecule, the Potency entry with Aromatase (Homo sapiens) is “inactive”. Moreover, in test [6], the Potency is 26.6 µM (active).
As to `CC(Oc1cc(Cl)c(Cl)cc1Cl)C(=O)O` (centres undefined), the Potency entry (in test [4]; in test [5]; in [6]; in test [7]; in test [8]; in the test with Aromatase (Homo sapiens)) was “inactive” in each case.
In the case of `CCCN(CCC)C(=O)Cc1c(-c2ccc(Cl)cc2)nc2ccc(Cl)cn12`, the Potency result in [2], in test [4], in test [5], in [6], in test [7] and in [8] was “inactive” in each case. Further, in the test with Aromatase (Homo sapiens), the Potency entry was “inactive”.
For the molecule `CNC(=O)Oc1cccc(N=CN(C)C)c1`, the Potency entry in [9], in test [2], in test [4], in test [5], in test [6] and in [8] was “inactive” throughout. Besides, the Potency entry with Aromatase (Homo sapiens) is “inactive”.
`NCCc1cc(O)c(O)cc1O`: the Potency entry in [2], in test [4], in test [5], in [6], in test [7] and in [8] was “inactive” in each case. Moreover, in the test with Aromatase (Homo sapiens), the Potency result was “inactive”.
Turning to `CC(=O)NNc1ccccc1`, the Potency in [1] was 4.82 µM (active). Further, the Potency result (in test [2]; in test [4]; in [8]; with Aromatase (Homo sapiens)) was “inactive” throughout.
As for `O=C(N/N=C/c1ccc([N+](=O)[O-])o1)c1cc([N+](=O)[O-])cc([N+](=O)[O-])c1O`, the Potency result (in test [1]; in [2]; in test [4]; with Aromatase (Homo sapiens)) was “inactive” each time.
In the case of `CCOC(=O)NC(O)C(Cl)(Cl)Cl` (centres undefined), the Potency result in test [1], in test [2], in [3], in [4], in test [5] and in test [6] was “inactive” in each case. Also, the Potency entry (in [7]; in test [8]; in the test with Aromatase (Homo sapiens)) was “inactive” each time.
Take `C=CCN1C[C@H](C)N([C@H](c2ccc(C(=O)N(CC)CC)cc2)c2cccc(OC)c2)C[C@H]1C`: the Potency entry in [2], in [4], in test [5], in [6], in test [7] and in test [8] was “inactive” throughout. Besides, the Potency entry with Aromatase (Homo sapiens) is “inactive”.
Consider `C=CC(=O)OCC`, for which the Potency entry in [1], in test [2], in test [4], in [5], in test [6] and in test [7] was “inactive” in each case. The Potency result (in test [8]; with Aromatase (Homo sapiens)) was “inactive” each time.
Take `O=S(=O)(Cl)Cl`: the Potency result in test [9], in test [3], in test [4], in test [5], in [6] and in [8] was “inactive” each time. Besides, the Potency result with Aromatase (Homo sapiens) is “inactive”.
Regarding `CCC1(C2=NCCN2)Cc2ccccc2O1` (centres undefined), the Potency result in test [9], in [2], in test [4], in test [5], in test [6] and in [7] was “inactive” throughout. Moreover, the Potency result (in test [8]; in the test with Aromatase (Homo sapiens)) was “inactive” throughout.
`CC1(C)CC(=O)CC(C)(C)N1[O]`: the Potency result (in test [9]; in test [4]; in test [8]; with Aromatase (Homo sapiens)) was “inactive” throughout.

(Values after PubChem BioAssay (Tox21).)
